The source of these data is article PMC5515408, “Sequence-specific DNA binding by MYC/MAX to low-affinity non-E-box motifs”.

Over roughly 4,500 sequences, “log2 normalized fluorescence” has its median near -0.34; the highest 2% begin near 3.3. What follows is part of a selection rich in the highest values, with near analogues and random picks from the rest.

The target of the assay is MAX:MAX (p21) (human, UniProt P61244-2 1-151). The assay can be described thus: protein-binding microarray (anti-MAX antibody); PBM: 15 mM Tris-HCl pH 7.5, 100 mM KCl, 0.075% NP40, 7.5 mM beta-mercaptoethanol, 375 ng/ul BSA, 8 ng/ul poly(dA-dT):(dA-dT), 550 ng complex, 60 min, room tempe; high values mean tight binding. The conditions noted are these: protein: recombinant; tags: 6xHis; chain copies: 2; label: 3' end of printed strand (linker) attached to glass slide; dsDNA, one strand shown. The gist of the method: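 A custom Agilent glass array held ~5000 unique 12-nt sequences in triplicate spots, made double-stranded by primer extension. His-tagged human MYC:MAX or MAX:MAX dimers (550 ng, produced in E. coli) were applied for 60 min at room temperature in Tris-KCl buffer, pH 7.5, with NP40, BSA and poly(dA-dT) competitor. Anti-MAX and secondary antibodies detected bound protein, with scanning at 543 nm, and binding is given as log2 normalized fluorescence.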
MAX:MAX (p21), sequence (P61244 other isoform, or with tags, fused parts or gaps): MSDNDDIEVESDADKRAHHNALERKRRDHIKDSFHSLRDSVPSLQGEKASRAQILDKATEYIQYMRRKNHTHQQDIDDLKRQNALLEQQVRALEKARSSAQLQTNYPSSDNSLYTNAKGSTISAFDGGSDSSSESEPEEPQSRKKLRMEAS
As for “CCGGCTGACACGTGCTCTTAATAGCTAAGATTACTATATCGACG”, the binding signal was 3.24 log2 normalized fluorescence.
To “CCGGCTGACACGTGCGCTTAATAGCTAAGATTACTATATCGACG” belongs 3.16 log2 normalized fluorescence; to “CCGGCTGAACAAAGGTATTAATAGCTAAGATTACTATATCGACG”, -0.6 log2 normalized fluorescence; to “CCGGCTGATCGCACGTATTAATAGCTAAGATTACTATATCGACG”, 0.308 log2 normalized fluorescence.
Next, “CCGGCTAAGACGTGGTATTAATAGCTAAGATTACTATATCGACG”: 1.75 log2 normalized fluorescence; “CCGGCCTACACGTGGTATTAATAGCTAAGATTACTATATCGACG”: 3.31 log2 normalized fluorescence.
To “CCGGCAAACACGTGGTATTAATAGCTAAGATTACTATATCGACG” belongs 3.01 log2 normalized fluorescence.
Take “CCGGCAGACACGTGGTATTAATAGCTAAGATTACTATATCGACG”: the binding signal is 3.08 log2 normalized fluorescence.
Consider “CCGGCTGACTGGATGTATTAATAGCTAAGATTACTATATCGACG”, for which the binding signal is -0.202 log2 normalized fluorescence.
Turning to “CCGGCTGATTCGATGTATTAATAGCTAAGATTACTATATCGACG”, the binding signal is -0.732 log2 normalized fluorescence.
To “CCGGCTGATCAGAGGTATTAATAGCTAAGATTACTATATCGACG” belongs -0.421 log2 normalized fluorescence.
Next, “CCGGCTGATGCTGAGTATTAATAGCTAAGATTACTATATCGACG”: 0.00915 log2 normalized fluorescence.
To “CCGGCCGCCACGTGGTATTAATAGCTAAGATTACTATATCGACG” belongs 3.32 log2 normalized fluorescence; to “CCGGCTCGCACGTGGTATTAATAGCTAAGATTACTATATCGACG”, 3.41 log2 normalized fluorescence.
Consider “CCGGCTGATTGGATGTATTAATAGCTAAGATTACTATATCGACG”, for which the binding signal is -0.659 log2 normalized fluorescence.
To “CCGGCCCGCACGTGGTATTAATAGCTAAGATTACTATATCGACG” belongs 3.03 log2 normalized fluorescence.
Next, “CCGGCTGAGGGAGCGTATTAATAGCTAAGATTACTATATCGACG”: -0.434 log2 normalized fluorescence; “CCGGCTGACCCATGGTATTAATAGCTAAGATTACTATATCGACG”: 2.08 log2 normalized fluorescence.
For “CCGGCTGAGGAACCGTATTAATAGCTAAGATTACTATATCGACG”, the binding signal is -0.709 log2 normalized fluorescence.
Next, “CCGGCTGACACGTGCTGTTAATAGCTAAGATTACTATATCGACG”: 3 log2 normalized fluorescence; “CCGGCTGACAACACGTATTAATAGCTAAGATTACTATATCGACG”: 0.856 log2 normalized fluorescence; “CCGGCAGACACGAGGTTTTAATAGCTAAGATTACTATATCGACG”: 3.03 log2 normalized fluorescence.
To “CCGGCGGACTCGTGGTATTAATAGCTAAGATTACTATATCGACG” belongs 3.3 log2 normalized fluorescence; to “CCGGCTAACACGTCGTATTAATAGCTAAGATTACTATATCGACG”, 2.38 log2 normalized fluorescence.
As to “CCGGCTGGCACGTCGGATTAATAGCTAAGATTACTATATCGACG”, the binding signal was 1.33 log2 normalized fluorescence.
To “CCGGCTTACACATGCTATTAATAGCTAAGATTACTATATCGACG” belongs 3.23 log2 normalized fluorescence; to “CCGGCAGACACGTGGTCTTAATAGCTAAGATTACTATATCGACG”, 3.43 log2 normalized fluorescence.
Turning to “CCGGCTCAGACGTGGTATTAATAGCTAAGATTACTATATCGACG”, the binding signal is 1.39 log2 normalized fluorescence.
Consider “CCGGCTGACATGAGGTATTAATAGCTAAGATTACTATATCGACG”, for which the binding signal is 2.52 log2 normalized fluorescence.
Next, “CCGGCTGACACATGGTTTTAATAGCTAAGATTACTATATCGACG”: 3.37 log2 normalized fluorescence.
As for “CCGGCCTCCACGTGGTATTAATAGCTAAGATTACTATATCGACG”, the binding signal was 2.94 log2 normalized fluorescence.
Consider “CCGGCTCACACCTCGTATTAATAGCTAAGATTACTATATCGACG”, for which the binding signal was 2.28 log2 normalized fluorescence.
Next, “CCGGCGGCCACGTGGTATTAATAGCTAAGATTACTATATCGACG”: 3.16 log2 normalized fluorescence.
As to “CCGGCTGATGTTGAGTATTAATAGCTAAGATTACTATATCGACG”, the binding signal was -0.163 log2 normalized fluorescence.
Next, “CCGGCTGGCACCTGGTTTTAATAGCTAAGATTACTATATCGACG”: 1.82 log2 normalized fluorescence.
Regarding “CCGGCTCTTACGTGGTATTAATAGCTAAGATTACTATATCGACG”, the binding signal is 0.802 log2 normalized fluorescence.
To “CCGGCCGACATGTGGTGTTAATAGCTAAGATTACTATATCGACG” belongs 3.43 log2 normalized fluorescence.
To “CCGGCTAACGCGTGGTATTAATAGCTAAGATTACTATATCGACG” belongs 3.26 log2 normalized fluorescence; to “CCGGCATCCACGTGGTATTAATAGCTAAGATTACTATATCGACG”, 3.28 log2 normalized fluorescence; to “CCGGCTGGCGCATGGTATTAATAGCTAAGATTACTATATCGACG”, 3.17 log2 normalized fluorescence.
Turning to “CCGGCCGACACGCGGTATTAATAGCTAAGATTACTATATCGACG”, the binding signal was 2.86 log2 normalized fluorescence.
To “CCGGCTGACACAGGGTATTAATAGCTAAGATTACTATATCGACG” belongs 0.747 log2 normalized fluorescence.
Next, “CCGGCTGAATCCCAGTATTAATAGCTAAGATTACTATATCGACG”: -0.681 log2 normalized fluorescence; “CCGGCTGACCGTGTGTATTAATAGCTAAGATTACTATATCGACG”: 1.49 log2 normalized fluorescence; “CCGGCGGGCACGTGGTCTTAATAGCTAAGATTACTATATCGACG”: 3.13 log2 normalized fluorescence.
Next, “CCGGCTGAGCATTTGTATTAATAGCTAAGATTACTATATCGACG”: -0.22 log2 normalized fluorescence.
For the sequence “CCGGCTGACGCCTAGTATTAATAGCTAAGATTACTATATCGACG”, the binding signal is -0.368 log2 normalized fluorescence.
To “CCGGCTGATTCAAGGTATTAATAGCTAAGATTACTATATCGACG” belongs -0.736 log2 normalized fluorescence; to “CCGGCTGAGAGCGTGTATTAATAGCTAAGATTACTATATCGACG”, 2.11 log2 normalized fluorescence; to “CCGGCTGACACGTGAGATTAATAGCTAAGATTACTATATCGACG”, 3.29 log2 normalized fluorescence.
With “CCGGCTGACACGTGCCGTTAATAGCTAAGATTACTATATCGACG”, the binding signal was 3.41 log2 normalized fluorescence.
Next, “CCGGCCAGCACGTGGTATTAATAGCTAAGATTACTATATCGACG”: 3.24 log2 normalized fluorescence; “CCGGCTAACACGTGATATTAATAGCTAAGATTACTATATCGACG”: 3.18 log2 normalized fluorescence; “CCGGCTGACACGTGGCGTTAATAGCTAAGATTACTATATCGACG”: 3.2 log2 normalized fluorescence.
